Experimental data reported in PubChem BioAssay (NCI).
This is part of a sample that, as a whole, favours compounds with a hit. Of some 83,000 tested, about 20% had one in any assay.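 Percent growth is the endpoint: 0 to 100 indicates growth inhibition (40 means 60% inhibition), 0 means no net growth, and negative values indicate cell death.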 Values without a mark were called inactive. Calls of active or inactive are those of the source. Rule for the calls: active = growth percent below 10; inactive = the rest.

Key:
Assay in all cases: NCI-60 one-dose screen, 48 h (100 = growth as untreated, 0 = no growth, -100 = all killed)
Conditions in all cases: 10 µM unless noted
[1] = system: HCT-15 colon
[2] = system: HT29 colon
[3] = system: SNB-75 CNS
[4] = system: SNB-19 CNS
[5] = system: U251 CNS
[6] = system: PC-3 prostate
[7] = system: SK-MEL-5 melanoma
[8] = system: UACC-62 melanoma
[9] = system: LOX IMVI melanoma
[10] = system: SK-MEL-28 melanoma

In the case of `c1ccc(-c2nc(N3CCNCC3)c3oc(-c4ccccc4)nc3n2)cc1`, the growth [1] is reported as -75.6% (active), the growth [2] is reported as -26.2% (active) and the growth [3] is reported as -95.9% (active). The growth [4] was -27.9% (active), the growth [5] was -57% (active) and the growth [6] was -27.9% (active). For the same compound, the growth [7] was -93.3% (active), the growth [8] was -82% (active) and the growth [9] was -81.9% (active). For the same compound, the growth [10] was -95% (active).

`C#CCOc1cccc(-c2ncnc3cc(NC(=O)CCl)ccc23)c1` was tested, and the growth [1] was -32.9% (active), the growth [2] was -70.7% (active) and the growth [3] was 18%. For the same compound, the growth [4] was 7.8% (active), the growth [5] was -93.7% (active) and the growth [6] was -15.9% (active). The growth [7] was -86% (active), the growth [8] was -41.7% (active) and the growth [9] was -83.7% (active). The growth [10] was 20.2%.

For `COc1ccc(/C=C2/CCc3cc4ccc(OC)cc4[o+]c32)c(O)c1`, the growth [1] was 4.44% (active), the growth [2] was 29.6% and the growth [3] was 90.9%. For the same compound, the growth [4] was 63.1%, the growth [5] was 69.4% and the growth [6] was 8.84% (active). The growth [7] was 67.8%, the growth [8] was 47.5% and the growth [9] was 7.79% (active). It also gave a growth [10] of 47.8%.

`COc1ccc(NC(=O)c2sc3nc(C)c(C(=O)c4ccccc4)cc3c2N)cc1` gave a growth [1] of 95.2%, a growth [2] of 89.8% and a growth [3] of 107%. For the same compound, the growth [4] was 90.8%, the growth [5] was 100% and the growth [6] was 97%. It also gave a growth [7] of 103%, a growth [8] of 79.9% and a growth [9] of 108%. For the same compound, the growth [10] was 89.9%.

`COc1cc2c(c(OC)c1OC)CCC(c1cccc(NC(=O)c3cccc(Cl)c3)c1)O2` (stereo not drawn) was tested, and the growth [1] was 83.6%, the growth [2] was 73.7% and the growth [3] was 85.6%. It also gave a growth [4] of 91.8%, a growth [5] of 91.1% and a growth [6] of 66.6%. For the same compound, the growth [7] was 79.6%, the growth [8] was 68.1% and the growth [9] was 96.2%. It also gave a growth [10] of 92.1%.

With `O=C(OCC(O)(CO)C(=O)NC12CC3CC(CC(C3)C1)C2)c1ccc(Cl)cc1` (stereo not drawn) the growth [1] was 104%, the growth [2] was 94.8% and the growth [3] was 97.6%. For the same compound, the growth [4] was 96.2%, the growth [5] was 93.5% and the growth [6] was 93.7%. It also gave a growth [7] of 101%, a growth [8] of 97.4% and a growth [9] of 95.2%. For the same compound, the growth [10] was 113%.

Compound `Cn1ccnc1C(=O)/C=C/c1ccc(C(=O)Nc2ccccc2F)cc1` has a growth [1] of 14.2%, a growth [2] of 10.9% and a growth [3] of 56.2%. For the same compound, the growth [4] was 21.1%, the growth [5] was 10.5% and the growth [6] was 25.1%. For the same compound, the growth [7] was 83.7%, the growth [8] was 37.3% and the growth [9] was -41.1% (active). For the same compound, the growth [10] was 59.2%.

`O=C(c1ccc(F)cc1)C1CCN(CCn2c(=O)[nH]c3ccccc3c2=O)CC1` gave a growth [1] of 105%, a growth [2] of 98.4% and a growth [3] of 92.6%. It also gave a growth [4] of 110%, a growth [5] of 101% and a growth [6] of 87.4%. For the same compound, the growth [7] was 94.2%, the growth [8] was 102% and the growth [9] was 98.7%. The growth [10] was 108%.

`COc1cc(/C=C/c2cc(/C=C/c3ccc(O)c(OC)c3)n(C(=O)Nc3ccc(C)cc3C)n2)ccc1O` was tested, and the growth [1] was 3.84% (active), the growth [2] was -38.5% (active) and the growth [3] was -30.5% (active). The growth [4] was 2.45% (active), the growth [5] was -12.3% (active) and the growth [6] was -10.8% (active). The growth [7] was -83.4% (active), the growth [8] was -48.5% (active) and the growth [9] was -29.8% (active). For the same compound, the growth [10] was 5.57% (active).

In the case of `N=C(N)c1ccc(-c2ccc(-c3ccccc3)s2)nc1`, the growth [1] is reported as 44.9%, the growth [2] is reported as 26.7% and the growth [3] is reported as 88.4%. For the same compound, the growth [4] was 87.5%, the growth [5] was 41.1% and the growth [6] was 80.5%. The growth [7] was 87.5%, the growth [8] was 91.6% and the growth [9] was 51.3%. For the same compound, the growth [10] was 109%.

In the case of `Cn1ccnc1C(=O)/C=C/c1ccc(C(=O)Nc2c(F)c(F)c(F)c(F)c2F)cc1`, the growth [1] is reported as -15.5% (active), the growth [2] is reported as 1.2% (active) and the growth [3] is reported as 7.64% (active). The growth [4] was 5.66% (active), the growth [5] was -48.9% (active) and the growth [6] was 7.27% (active). For the same compound, the growth [7] was 53.1%, the growth [8] was 29.3% and the growth [9] was -83.5% (active). The growth [10] was 82.5%.

For `CC1=C(C(=O)c2ccccc2)C(c2ccc3c(c2)OCO3)NC(=S)N1` (stereo not drawn), the growth [1] was 33.7%, the growth [2] was 18.5% and the growth [3] was -1.4% (active). It also gave a growth [4] of 63.8%, a growth [5] of 37.5% and a growth [6] of 61.5%. The growth [7] was 28.2%, the growth [8] was 51.6% and the growth [9] was 36.2%. The growth [10] was 70.9%.

`CCOC(=O)c1c(C)nc2c(c1N)C(=O)C(=O)N2CCc1ccc(OC)c(OC)c1` showed a growth [1] of 33.3%, a growth [2] of 39.6% and a growth [3] of 67%. The growth [4] was 84.8%, the growth [5] was 57.7% and the growth [6] was 58.9%. It also gave a growth [7] of 44.9%, a growth [8] of 64.8% and a growth [10] of 80.9%.

`C#CCOc1cc(/C=N/Nc2nc(-c3ccc(OC)cc3)cs2)ccc1O` gave a growth [1] of 83.1%, a growth [2] of 92.6% and a growth [3] of 95.5%. It also gave a growth [4] of 91.9%, a growth [5] of 83.8% and a growth [6] of 82.2%. The growth [7] was 63.7%, the growth [8] was 70.8% and the growth [10] was 97.8%.

`Cc1ccc(-c2nn(CC(=O)N3CCOCC3)c(N)c2C#N)cc1` showed a growth [1] of 105%, a growth [2] of 112% and a growth [3] of 89.4%. The growth [4] was 97.4%, the growth [5] was 99.4% and the growth [6] was 100%. It also gave a growth [7] of 102%, a growth [8] of 93.1% and a growth [10] of 102%.

Work on `O=C(O)c1nn(-c2ccc(Cl)cc2)nc1N1CCCC1` yielded a growth [1] of 92.2%, a growth [2] of 104% and a growth [3] of 85.7%. The growth [4] was 103%, the growth [5] was 92.3% and the growth [6] was 95.4%. It also gave a growth [7] of 96.4%, a growth [8] of 99.6% and a growth [10] of 105%.

`Cc1ccc(S(=O)(=O)N(CCC(=O)O)c2ccccc2)cc1` gave a growth [1] of 102%, a growth [2] of 110% and a growth [3] of 118%. It also gave a growth [4] of 109%, a growth [5] of 102% and a growth [6] of 101%. The growth [7] was 112%, the growth [8] was 104% and the growth [10] was 119%.

For `COc1cc2cc(Oc3ccc(NC(=O)Nc4ccc(Cl)c(Cl)c4)cc3)c(C)nc2cc1OCCN1CCCCC1`, the growth [1] was 71.6%, the growth [2] was 19.9% and the growth [3] was 96.8%. The growth [4] was 99.3%, the growth [5] was 53.2% and the growth [6] was -30.2% (active). The growth [7] was 89%, the growth [8] was 106% and the growth [10] was 98.2%.

In the case of `CNC(=O)c1cc(Oc2ccc3nc(NC(=O)c4cc(C(F)(F)F)cc(C(F)(F)F)c4)sc3c2)ccn1`, the growth [1] is reported as 32.1%, the growth [2] is reported as 31.5% and the growth [3] is reported as 28.5%. For the same compound, the growth [4] was 15.5%, the growth [5] was 14.2% and the growth [6] was 8.79% (active). For the same compound, the growth [7] was -39.9% (active), the growth [8] was 2.25% (active) and the growth [10] was 26.4%.

`Cc1ccc(C2(C)NC(=O)N(CC(=O)Nc3cccc(C)c3)C2=O)cc1` (stereo not drawn) showed a growth [1] of 94.4%, a growth [2] of 96.6% and a growth [3] of 77.1%. For the same compound, the growth [4] was 102%, the growth [5] was 99.1% and the growth [6] was 60.1%. The growth [7] was 98.3%, the growth [8] was 84% and the growth [10] was 107%.

For `O=C(/C=C/c1ccc([N+](=O)[O-])cc1)c1cccc(Nc2nc(Nc3ccccc3)nc(Nc3ccccc3)n2)c1`, the growth [1] was 68.6%, the growth [2] was 68.2% and the growth [3] was 52.4%. For the same compound, the growth [4] was 93.7%, the growth [5] was 58% and the growth [6] was 62.1%. The growth [7] was 62.8%, the growth [8] was 82.7% and the growth [9] was 67.9%. The growth [10] was 88.3%.

`O=c1[nH]c(CN2CCN(c3ccccc3)CC2)nc2c(Br)cc(Br)cc12` was tested, and the growth [1] was 71.5%, the growth [2] was 105% and the growth [3] was 95.8%. The growth [4] was 108%, the growth [5] was 101% and the growth [6] was 103%. For the same compound, the growth [7] was 109%, the growth [8] was 84.4% and the growth [10] was 108%.

Compound `COC(=O)c1c(C)nc(C)c2c1C(=O)C(Br)=C(NCCN1CCOCC1)C2=O` has a growth [1] of 87.9%, a growth [2] of 68.2% and a growth [3] of 119%. The growth [4] was 101%, the growth [5] was 101% and the growth [6] was 86.3%. The growth [7] was 70.8%, the growth [8] was 55.6% and the growth [10] was 113%.

`Cn1ccnc1C(=O)/C=C/c1ccc(CC(=O)Nc2cc(F)c(F)c(F)c2)cc1` was tested, and the growth [1] was 9.67% (active), the growth [2] was 10.7% and the growth [3] was -3.33% (active). For the same compound, the growth [4] was 20.3%, the growth [5] was 8.83% (active) and the growth [6] was 26.1%. It also gave a growth [7] of 62.5%, a growth [8] of 43.9% and a growth [10] of 93.5%.

For `CN(C)CCOc1nc2c3cc([N+](=O)[O-])ccc3nn2c2ccccc12`, the growth [1] was 25.9%, the growth [2] was 26.1% and the growth [3] was 77.1%. It also gave a growth [4] of 19.5%, a growth [5] of 21% and a growth [6] of 47.1%. The growth [7] was 45.6%, the growth [8] was 41.8% and the growth [10] was 93.7%.

`C#CCOc1ccc(C2=NN(CCCC)C3N=C(Cl)c4ncn(CCCC)c4N23)cc1OCC#C` (stereo not drawn) showed a growth [1] of 88.9%, a growth [2] of 96.9% and a growth [3] of 83.3%. It also gave a growth [4] of 94.6%, a growth [5] of 79.6% and a growth [6] of 63.6%. The growth [7] was 89.7%, the growth [8] was 69.6% and the growth [9] was 85.8%. The growth [10] was 93.6%.

For `CCOC(=O)C1=C(c2ccccc2)N=C2SC=C(c3cccc([N+](=O)[O-])c3)N2C1c1ccc(O)cc1` (stereo not drawn), the growth [1] was 97.7%, the growth [2] was 105% and the growth [3] was 91.4%. For the same compound, the growth [4] was 97%, the growth [5] was 96.6% and the growth [6] was 94.8%. The growth [7] was 97.7%, the growth [8] was 92.7% and the growth [9] was 95.4%. The growth [10] was 104%.
